{"source": "the supplement of paper PMC7866885", "about": "“A novel bicyclic 2,4-diaminopyrimidine inhibitor of Streptococcus suis dihydrofolate reductase” (PeerJ, 2021)", "key": {"Streptococcus suis HE06": {"tested_on": "Streptococcus suis HE06", "assay": "percent growth relative to DMSO control; higher = less growth inhibition", "settings": "10 µM; incubation time 18 h", "experimental": "(§1)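 CLSI broth microdilution: 5x10^4 CFU of Streptococcus suis (strain P1/7 or HE06) incubated with 10 µM Pathogen Box compound in cation-adjusted Mueller Hinton broth, 37 °C, 5% CO2, 18 h. Growth read as OD600 and expressed as percent of the DMSO-treated control (100%); mean ± SD of three independent experiments.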"}, "Streptococcus suis P1/7": {"tested_on": "Streptococcus suis P1/7", "assay": "percent growth relative to DMSO control; higher = less growth inhibition", "settings": "10 µM; incubation time 18 h", "experimental": "as §1"}}, "note": "± gives the standard deviation.", "data": [{"smiles": "O=C(Cn1ccnc1[N+](=O)[O-])NCc1ccccc1", "values": [{"measurement": "percent growth", "setting": "Streptococcus suis HE06", "result": "79.1 ± 10", "unit": "%"}, {"measurement": "percent growth", "setting": "Streptococcus suis P1/7", "result": "114 ± 48", "unit": "%"}]}, {"smiles": "O=C(Nc1ccccc1)c1ccc(-c2cc3ccncc3cc2OC2CCNCC2)s1", "values": [{"measurement": "percent growth", "setting": "Streptococcus suis HE06", "result": "85.8 ± 20", "unit": "%"}, {"measurement": "percent growth", "setting": "Streptococcus suis P1/7", "result": "72.3 ± 8.4", "unit": "%"}]}, {"smiles": "COc1ccc(-c2nc(-c3cccc(NC(=O)Cc4ccc(F)cc4)c3)no2)cc1OC", "values": [{"measurement": "percent growth", "setting": "Streptococcus suis HE06", "result": "83 ± 3.5", "unit": "%"}, {"measurement": "percent growth", "setting": "Streptococcus suis P1/7", "result": "102 ± 57", "unit": "%"}]}, {"smiles": "Cc1cc(Cl)ccc1NC(=O)CCc1ccc(S(=O)(=O)NCC(C)C)cc1", "values": [{"measurement": "percent growth", "setting": "Streptococcus suis HE06", "result": "87.8 ± 9.9", "unit": "%"}, {"measurement": "percent growth", "setting": "Streptococcus suis P1/7", "result": "95.4 ± 17", "unit": "%"}]}, {"smiles": "Cc1cc2nc(NC(=O)C(C)(C)C)nc(Cl)c2n1Cc1ccc(Cl)cc1", "values": [{"measurement": "percent growth", "setting": "Streptococcus suis HE06", "result": "115 ± 19", "unit": "%"}, {"measurement": "percent growth", "setting": "Streptococcus suis P1/7", "result": "109 ± 58", "unit": "%"}]}, {"smiles": "CNC(=O)CNc1nc(-c2ccccn2)nc2scc(-c3ccccc3)c12", "values": [{"measurement": "percent growth", "setting": "Streptococcus suis HE06", "result": "87.1 ± 13", "unit": "%"}, {"measurement": "percent growth", "setting": "Streptococcus suis P1/7", "result": "43 ± 38", "unit": "%"}]}, {"smiles": "O=C1N(Cc2cc3ccccc3s2)CC2CN(Cc3ccccc3)CCN12", "note": "(stereo not given)", "values": [{"measurement": "percent growth", "setting": "Streptococcus suis HE06", "result": "82.2 ± 8", "unit": "%"}, {"measurement": "percent growth", "setting": "Streptococcus suis P1/7", "result": "83.1 ± 18", "unit": "%"}]}, {"smiles": "NC(=O)c1cc(-c2ccsc2)ccc1OCCOc1ccccc1", "values": [{"measurement": "percent growth", "setting": "Streptococcus suis HE06", "result": "118 ± 40", "unit": "%"}, {"measurement": "percent growth", "setting": "Streptococcus suis P1/7", "result": "120 ± 58", "unit": "%"}]}, {"smiles": "Cc1nnc(NC(=O)c2cn(-c3ccccc3)nc2-c2ccccc2C)o1", "values": [{"measurement": "percent growth", "setting": "Streptococcus suis HE06", "result": "0.31 ± 0.38", "unit": "%"}, {"measurement": "percent growth", "setting": "Streptococcus suis P1/7", "result": "0.18 ± 0.31", "unit": "%"}]}, {"smiles": "CC(C)(C(=O)Nc1ccc(F)cc1)n1cc(-c2ccccc2F)cn1", "values": [{"measurement": "percent growth", "setting": "Streptococcus suis HE06", "result": "106 ± 22", "unit": "%"}, {"measurement": "percent growth", "setting": "Streptococcus suis P1/7", "result": "84.1 ± 6.1", "unit": "%"}]}, {"smiles": "COc1ccccc1OCCCCn1c(C2CC2)nc2ccccc21", "values": [{"measurement": "percent growth", "setting": "Streptococcus suis HE06", "result": "102.6 ± 0.9", "unit": "%"}, {"measurement": "percent growth", "setting": "Streptococcus suis P1/7", "result": "102 ± 21", "unit": "%"}]}, {"smiles": "COCC(C)NC(=O)CSc1ncnc2sc(-c3ccccc3)cc12", "note": "(stereo not given)", "values": [{"measurement": "percent growth", "setting": "Streptococcus suis HE06", "result": "95.4 ± 33", "unit": "%"}, {"measurement": "percent growth", "setting": "Streptococcus suis P1/7", "result": "84.8 ± 13", "unit": "%"}]}, {"smiles": "CS(=O)(=O)c1ccc(C(=O)N(CC2CCCO2)c2nc3ccccc3s2)cc1[N+](=O)[O-]", "note": "(stereo not given)", "values": [{"measurement": "percent growth", "setting": "Streptococcus suis HE06", "result": "91.7 ± 7.5", "unit": "%"}, {"measurement": "percent growth", "setting": "Streptococcus suis P1/7", "result": "108 ± 18", "unit": "%"}]}, {"smiles": "COc1ccc(S(=O)(=O)Nc2ccc(CN3CCN(C(=O)c4cccc(C#N)c4)CC3)cc2)cc1", "values": [{"measurement": "percent growth", "setting": "Streptococcus suis HE06", "result": "103 ± 16", "unit": "%"}, {"measurement": "percent growth", "setting": "Streptococcus suis P1/7", "result": "118 ± 47", "unit": "%"}]}, {"smiles": "O=C(c1cc2ccccc2o1)N1CCN(Cc2ccc3c(c2)OCO3)CC1", "values": [{"measurement": "percent growth", "setting": "Streptococcus suis HE06", "result": "84.6 ± 20", "unit": "%"}, {"measurement": "percent growth", "setting": "Streptococcus suis P1/7", "result": "102 ± 20", "unit": "%"}]}, {"smiles": "Cc1nn2c(O)c3c(nc2c1-c1ccc(F)cc1)CCCC3", "values": [{"measurement": "percent growth", "setting": "Streptococcus suis HE06", "result": "63.3 ± 22", "unit": "%"}, {"measurement": "percent growth", "setting": "Streptococcus suis P1/7", "result": "45.5 ± 21", "unit": "%"}]}, {"smiles": "CC(C(=O)N1CCCC1)N1CCN(S(=O)(=O)c2ccc(C(C)(C)C)cc2)CC1", "note": "(stereo not given)", "values": [{"measurement": "percent growth", "setting": "Streptococcus suis HE06", "result": "84.8 ± 24", "unit": "%"}, {"measurement": "percent growth", "setting": "Streptococcus suis P1/7", "result": "63.4 ± 27", "unit": "%"}]}, {"smiles": "CCCCc1ccc(NC(=O)Nc2ccc(O[C@H]3CCCC[C@@H]3N(C)c3ccccc3)c(F)c2)cc1", "values": [{"measurement": "percent growth", "setting": "Streptococcus suis HE06", "result": "77.8 ± 26", "unit": "%"}, {"measurement": "percent growth", "setting": "Streptococcus suis P1/7", "result": "67.2 ± 2.9", "unit": "%"}]}, {"smiles": "Cn1ncc2c(N3CCOCC3)nc(NCCc3c[nH]c4ccccc34)nc21", "values": [{"measurement": "percent growth", "setting": "Streptococcus suis HE06", "result": "76.5 ± 10", "unit": "%"}, {"measurement": "percent growth", "setting": "Streptococcus suis P1/7", "result": "78.8 ± 17", "unit": "%"}]}, {"smiles": "Cc1ccc2[nH]c3c(NCCN(C)C)ncnc3c2c1", "values": [{"measurement": "percent growth", "setting": "Streptococcus suis HE06", "result": "96.1 ± 12", "unit": "%"}, {"measurement": "percent growth", "setting": "Streptococcus suis P1/7", "result": "172 ± 110", "unit": "%"}]}, {"smiles": "CC1=NN(c2nc3ccccc3s2)C(=O)C1Cc1cccc2ccccc12", "note": "(stereo not given)", "values": [{"measurement": "percent growth", "setting": "Streptococcus suis HE06", "result": "0.762 ± 0.8", "unit": "%"}, {"measurement": "percent growth", "setting": "Streptococcus suis P1/7", "result": "3.74 ± 3.5", "unit": "%"}]}, {"smiles": "CC(=O)NCC1CN(c2ccc(-c3ccc(CO)cc3)c(F)c2)C(=O)O1", "note": "(stereo not given)", "values": [{"measurement": "percent growth", "setting": "Streptococcus suis HE06", "result": 0, "unit": "%"}, {"measurement": "percent growth", "setting": "Streptococcus suis P1/7", "result": "0.214 ± 0.37", "unit": "%"}]}, {"smiles": "Cc1cnc(CCNC(=O)c2cc(-c3ccc(Cl)cc3)cs2)[nH]1", "values": [{"measurement": "percent growth", "setting": "Streptococcus suis HE06", "result": "80.7 ± 6.9", "unit": "%"}, {"measurement": "percent growth", "setting": "Streptococcus suis P1/7", "result": "77.5 ± 18", "unit": "%"}]}, {"smiles": "CCc1nc2ccccc2n1CC(O)COc1cc(C)ccc1Cl", "note": "(stereo not given)", "values": [{"measurement": "percent growth", "setting": "Streptococcus suis HE06", "result": "65.7 ± 22", "unit": "%"}, {"measurement": "percent growth", "setting": "Streptococcus suis P1/7", "result": "103 ± 41", "unit": "%"}]}, {"smiles": "COc1ccc(-c2cc(NC(=O)c3ccc(F)cc3Cl)ccc2OC)cc1", "values": [{"measurement": "percent growth", "setting": "Streptococcus suis HE06", "result": "89.4 ± 3.4", "unit": "%"}, {"measurement": "percent growth", "setting": "Streptococcus suis P1/7", "result": "96 ± 31", "unit": "%"}]}, {"smiles": "CC(C)C(C(=O)Nc1ccc(S(=O)(=O)N(C)C)cc1)c1ccc(Cl)cc1", "note": "(stereo not given)", "values": [{"measurement": "percent growth", "setting": "Streptococcus suis HE06", "result": "110 ± 24", "unit": "%"}, {"measurement": "percent growth", "setting": "Streptococcus suis P1/7", "result": "86 ± 22", "unit": "%"}]}, {"smiles": "Cc1cc(NC(=O)c2ccc(S(=O)(=O)N(Cc3ccccc3)C(C)C)cc2)no1", "values": [{"measurement": "percent growth", "setting": "Streptococcus suis HE06", "result": "105 ± 27", "unit": "%"}, {"measurement": "percent growth", "setting": "Streptococcus suis P1/7", "result": "71.6 ± 30", "unit": "%"}]}, {"smiles": "O=C(NC1CCN(c2ccnc3ccccc23)C1)c1cccc(C(F)(F)F)c1", "note": "(stereo not given)", "values": [{"measurement": "percent growth", "setting": "Streptococcus suis HE06", "result": "106 ± 30", "unit": "%"}, {"measurement": "percent growth", "setting": "Streptococcus suis P1/7", "result": "81.5 ± 25", "unit": "%"}]}, {"smiles": "CC(C)(C)c1cc(C(=O)Nc2cccnc2)cc(C(=O)Nc2cccnc2)c1", "values": [{"measurement": "percent growth", "setting": "Streptococcus suis HE06", "result": "80.6 ± 4.4", "unit": "%"}, {"measurement": "percent growth", "setting": "Streptococcus suis P1/7", "result": "143 ± 90", "unit": "%"}]}, {"smiles": "CC(C)(C)c1cc(C(=O)N2CCN(c3nccnc3C#N)CC2)n(Cc2ccccc2)n1", "values": [{"measurement": "percent growth", "setting": "Streptococcus suis HE06", "result": "93.1 ± 32", "unit": "%"}, {"measurement": "percent growth", "setting": "Streptococcus suis P1/7", "result": "91.6 ± 34", "unit": "%"}]}, {"smiles": "Nc1nccc2ccc(Oc3ccncc3)cc12", "values": [{"measurement": "percent growth", "setting": "Streptococcus suis HE06", "result": "97.4 ± 7", "unit": "%"}, {"measurement": "percent growth", "setting": "Streptococcus suis P1/7", "result": "84.2 ± 8.7", "unit": "%"}]}, {"smiles": "Cc1cc(C)c2cc(C(=O)NC3CCCCCCC3)[nH]c2c1", "values": [{"measurement": "percent growth", "setting": "Streptococcus suis HE06", "result": "90.5 ± 14", "unit": "%"}, {"measurement": "percent growth", "setting": "Streptococcus suis P1/7", "result": "90.1 ± 32", "unit": "%"}]}, {"smiles": "CN1CCN(c2nccc3nc(-c4ccc(F)c(F)c4)[nH]c23)CC1", "values": [{"measurement": "percent growth", "setting": "Streptococcus suis HE06", "result": "82.2 ± 21", "unit": "%"}, {"measurement": "percent growth", "setting": "Streptococcus suis P1/7", "result": "68.8 ± 13", "unit": "%"}]}, {"smiles": "Brc1c(-c2ccc3c(c2)OCO3)nc2ncccn12", "values": [{"measurement": "percent growth", "setting": "Streptococcus suis HE06", "result": "95.7 ± 6.9", "unit": "%"}, {"measurement": "percent growth", "setting": "Streptococcus suis P1/7", "result": "85.8 ± 20", "unit": "%"}]}, {"smiles": "COC(=O)c1ccc(F)cc1NS(=O)(=O)c1cccc(-c2cnn(Cc3ccccc3)c2)c1", "values": [{"measurement": "percent growth", "setting": "Streptococcus suis HE06", "result": "99.6 ± 8.2", "unit": "%"}, {"measurement": "percent growth", "setting": "Streptococcus suis P1/7", "result": "127 ± 52", "unit": "%"}]}]}
